pAkt inh = Akt phosphorylation inhibition. Neuro2A IGF-stimulated pAkt S473 HTRF, 20 min; hits give low values. activity change, % for hits at 50 µM. hit rate 0.32% among 360,000. AID 651550; in the data active = activity change below about -80%; inconclusive = mostly about -51% to -80%; note: % is set by controls: 0 for no effect and ±100 for the full control effect
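Single-point screen (50 µM final compound) in Neuro2A cells stimulated 20 min with 6 nM IGF at 37 deg C. After lysis, Ser473-phosphorylated Akt read by HTRF (ex 330 nm, em 615/665 nm) as the 665/615 ratio.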
gsp ag = activates gsp, the McCune-Albright syndrome mutation | gsp mutant cells, cAMP HTRF, 30 min | Potency, µM (top dose mostly 76.9 µM), for the others: top-dose activation (cAMP increase), actives largely listed as activators | hit rate 0.13% among 340,000 | AID 624287; active = well fitted activation curve with a large enough effect; inconclusive = small, poorly fitted or top-dose-only effect, or another doubt; inactive = no such curve, though single readings can be large or run the other way; cell line not stated here;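 note: phosphodiesterase inhibitor Ro 20-1724 added with compounds to block cAMP breakdown; potency is the fitted concentration of half-maximal effect; nearly all actives have a fitted effect of over 60% in size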
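Cells in DMEM/10% FBS with G418 were pretreated with compounds in DMSO plus […] (300 uM stock) for 30 min at 37C. cAMP was measured by HTRF (cAMP-d2 plus anti-cAMP antibody-K) after 30 min at room temperature.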
RXFP1 agonist = activates the human relaxin receptor RXFP1; Q9HBX9; HEK293T-RXFP1 cAMP TR-FRET, 30 min; response scale: percent of porcine relaxin response, buffer zero; Potency, µM (series often up to 57.5 µM), inactives show top-dose activation, actives largely listed as activators; hit rate 0.3% among 370,000; active = well fitted activation curve with a large enough effect; inconclusive = small, poorly fitted or top-dose-only effect; note: potency is the fitted concentration of half-maximal effect; % is set by controls: 0 for no effect and ±100 for the full control effect; nearly all actives have a fitted effect of over 60% in size
Target sequence (Q9HBX9 whole entry, looked up): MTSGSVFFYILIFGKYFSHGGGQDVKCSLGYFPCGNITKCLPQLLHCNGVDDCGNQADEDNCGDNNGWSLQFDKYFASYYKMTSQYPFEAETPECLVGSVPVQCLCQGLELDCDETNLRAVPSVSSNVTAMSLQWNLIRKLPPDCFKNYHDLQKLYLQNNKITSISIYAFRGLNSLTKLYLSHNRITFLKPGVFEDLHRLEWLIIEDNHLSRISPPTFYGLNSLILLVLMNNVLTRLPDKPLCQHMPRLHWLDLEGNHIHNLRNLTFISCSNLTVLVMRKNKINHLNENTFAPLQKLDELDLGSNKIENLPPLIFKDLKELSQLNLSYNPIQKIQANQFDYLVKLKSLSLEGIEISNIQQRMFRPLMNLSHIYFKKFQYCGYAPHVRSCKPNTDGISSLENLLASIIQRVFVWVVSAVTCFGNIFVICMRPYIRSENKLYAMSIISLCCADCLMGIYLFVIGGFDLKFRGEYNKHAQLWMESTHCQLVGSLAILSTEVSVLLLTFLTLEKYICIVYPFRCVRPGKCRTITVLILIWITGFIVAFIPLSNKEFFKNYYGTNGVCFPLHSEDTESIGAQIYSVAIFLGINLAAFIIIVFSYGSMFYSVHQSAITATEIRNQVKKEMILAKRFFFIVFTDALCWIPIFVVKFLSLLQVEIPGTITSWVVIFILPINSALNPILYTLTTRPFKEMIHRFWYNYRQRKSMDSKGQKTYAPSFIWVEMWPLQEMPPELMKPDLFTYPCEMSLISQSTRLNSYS
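HEK293T cells stably expressing RXFP1 were pretreated with the PDE4 inhibitor Ro 20174, exposed to compounds for 30 min at 37C, lysed, and cAMP was read by TR-FRET. Data normalized to buffer (basal) and 29 nM porcine relaxin (100%).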
RXFP1 antagonist = blocks the human relaxin receptor RXFP1 | AID 1259400 | HEK293-RXFP1, relaxin-stimulated cAMP HTRF, 30 min; hits give low values | activity change, negative = inhibition, % at 57.5 µM | hit rate 0.59% among 350,000 | Q9HBX9;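 active = activity change of -60% or lower, but not beyond a set lower limit; inconclusive = change between -60% and -40%, or beyond the set limit; inactive = change above -40%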; note: % is set by controls: 0 for no effect and ±100 for the full control effect
gsp antagonist = antagonizes gsp, the McCune-Albright syndrome mutation; Potency, µM (titrated, usually from 76.9 µM), for the others: at the top dose activity change, negative = inhibition, usual class: inhibitors; hit rate 0.4% among 340,000; AID 624288; gsp-mutant cells, cAMP HTRF, 30 min; calls by dose curve; cell line not stated here;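 note: intracellular cAMP measured with PDE inhibitor Ro 20-1724 present during compound exposure; potency is the fitted concentration of half-maximal effect; % is set by controls: 0 for no effect and ±100 for the full control effect; nearly all actives have a fitted effect of over 65% in size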
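Cells in G418 medium, seeded 16-24 h, 37C; buffer exchange to DPBS + 1 mM CaCl2, 0.5 mM MgCl2, 0.05% BSA; cpds in DMSO + […] (300 uM stock), 30 min 37C; HTRF cAMP detection.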
* = called active by the depositor; i = inactive; ? = inconclusive; nt = not tested or not shown; [ ] = dose if it differs, or a comment. Shown are actives, neighbours in structure and some others; about 1.2% of the full set was active somewhere.

SMILES | pAkt inh | gsp ag | RXFP1 agonist | RXFP1 antagonist | gsp antagonist
Cc1occc1C(=O)Nc1ccc(S(=O)(=O)N2CCCC2)cc1 | i | -8% | -2% | 10 | 4%
COc1ccc(S(=O)(=O)N2CCOCC2)cc1NC(=O)CSc1cccc[n+]1[O-] | i | 16µM* | ? | 5 | 24%
CCOC(=O)c1ccc(Nc2nnc(C)c3ccccc23)cc1 | i | 44%[15.4 µM] | ? | 11 | -6%
CSC(=Nc1ccccc1)N=C(SCc1ccccc1)N(C)C | i | 11% | nt | -100* | 2%
CN1CCN(C2Cc3ccc(F)cc3Sc3cc(F)c(Cl)cc32)CC1 (centres undefined) | i | 26% | nt | -22 | 13%
CC1CN(CCCCOc2cccc(Oc3ccccc3)c2)CC(C)O1 (centres undefined) | i | 8%[15.4 µM] | 2% | -64* | 4%
CN(C)c1ccc(-c2nc3cnccn3c2Nc2cccc(C(F)(F)F)c2)cc1 | nt | nt | 23% | nt | nt
C/C(=N\NC(=O)c1ccc(F)cc1)c1cccc(NC(=O)c2ccco2)c1 | -95%* | -19% | 4% | -2 | -2%
O=C(N/N=C/c1c[nH]c2c1ccc1ccccc12)c1ccc([N+](=O)[O-])cc1 | i | -2%[15.4 µM] | -2% | -68* | -7%
Cc1ccc(-n2ncc3c(N4CCCC4)ncnc32)c(C)c1 | nt | -15% | 5% | 1 | 4%
NS(=O)(=O)c1ccc(CCn2c(=S)[nH]c3ccccc3c2=O)cc1 | i | -23%[15.4 µM] | 0% | -64* | 0%
Cc1ccccc1S(=O)(=O)Cc1ccc(C(=O)N(C)C2CCCCC2)o1 | i | ? | 1% | -5 | 50µM*
Cc1c([N+](=O)[O-])cc(N2C(=O)C=CC2=O)cc1[N+](=O)[O-] | i | 3%[15.4 µM] | nt | ? | 11%
OC1(c2ccccc2)CC(c2ccccc2)c2ccccc2O1 (centres undefined) | i | -4% | nt | -77* | ?
CN(C)c1ccc(N/C=C/C(=O)c2ccco2)cc1 | i | 3% | 1% | -64* | -29%
CCN=c1scc(-c2cccs2)n1/N=C/c1cc(OC)ccc1O | i | 16% | 0% | -2 | ?
COc1ccc(C(=O)NCc2ccc3c(c2)CCN3C(=O)c2ccc(Cl)cc2)c(OC)c1 | nt | nt | 1% | -12 | nt
CCCCC1NC(C(=O)O)CS1 (centres undefined) | i | 4%[15.4 µM] | 0% | 3 | -5%
CCOC(=O)C1(Cc2cccc(OC)c2)CCN(Cc2cccc3c2OCO3)CC1 | i | 2%[15.4 µM] | 1% | -95* | -6%
COC(=O)C1CCN(C(=O)c2cc(-c3ccc(Cl)s3)nc3ccccc23)CC1 | i | ? | 8% | -28 | 32µM*
CC[C@H](C)Cc1cn([C@@H](CCCN=C(NC(=O)OC(C)(C)C)NC(=O)OC(C)(C)C)C(=O)NCCCCCCCCCCC(=O)N2CCN(C(=O)OC(C)(C)C)CC2)nn1 | i | -39% | 0% | nt | 7%
CC(Oc1ccc2c3c(c(=O)oc2c1)CCCC3)C(=O)NCC1CCC(C(=O)O)CC1 (centres undefined) | i | -17% | 3% | -13 | -5%
COc1ccc(NC(=O)CN2CCCC2c2cccs2)cc1S(=O)(=O)N1CCCCC1 (centres undefined) | i | 17% | 2% | -38 | 35µM*
O=C(NCc1cc([N+](=O)[O-])ccc1O)c1cc(-c2ccncc2)nc2ccccc12 | i | ? | 1% | ? | 40µM*
Cc1ccc(C)c(N(C)C(=O)c2ccc3c(=O)n4c(nc3c2)CCCCC4)c1 | nt | -2% | -3% | -102* | -6%
SMILES | pAkt inh | gsp ag | RXFP1 agonist | RXFP1 antagonist | gsp antagonist
O=c1oc2ccccc2c(Nc2ccc(F)cc2)c1[N+](=O)[O-] | i | -26% | 1% | 0 | ?
CC(CSC(=O)c1ccccc1)C(=O)N1C[C@@H](Sc2ccccc2)C[C@H]1C(=O)O (some centres undefined) | nt | nt | nt | -9 | nt
Cc1ccc(C(=O)Oc2ccc(-c3nccc(-c4ccccn4)n3)cc2)cc1 | i | -67% | -1% | -4 | -11%
Cc1nn(-c2ccccc2)c(C)c1C(=O)OCC(=O)Nc1ccccc1F | i | -28% | 0% | 2 | -9%
COc1ccc(-c2nc(-c3ccccc3)c(-c3ccc(F)cc3)[nH]2)c(OC)c1C | nt | nt | 7% | -22 | nt
CCC(=O)N1CCN(c2ccc(NC(=O)c3cc4ccccc4o3)cc2Cl)CC1 | i | 6% | 4% | -33 | 20µM*
CNc1cc(CS(=O)c2ccccc2)nc(-c2ccccc2)n1 (centres undefined) | -123%* | -31% | 0% | 5 | 5%
Cn1nc(CC(=O)Nc2ccc3c(c2)CCC3)c2ccccc2c1=O | -126%* | 4% | 2% | 9 | -13%
Nc1nonc1-n1nnc(C(=O)N/N=C/c2cccnc2)c1CSc1ccc(Cl)cc1 | i | -7% | 1% | -65* | 35µM*
COc1ccc(C(=O)N=C2SC3CS(=O)(=O)CC3N2c2ccc(N(C)C)cc2)cc1OC (centres undefined) | nt | ? | 29% | -76* | 0%
CCOc1ccccc1N1CCN(C(=O)c2cc(-c3cc(OC)ccc3OC)nc3ccccc23)CC1 | i | 23% | 2% | 2 | 14µM*
O=C(Nc1ccc(F)cc1)c1ccc(Cn2nc(N3CCN(c4ccccc4)CC3)ccc2=O)o1 | nt | nt | 2% | -28 | nt
O=C(CN1C(=O)CSc2ccc(S(=O)(=O)N3CCCC3)cc21)Nc1cccc(Cl)c1 | nt | nt | -2% | -33 | nt
O=C(OCC(=O)N1CCN(c2ccccc2)CC1)c1cccc(Cl)c1 | -113%* | 19% | 1% | -19 | 0%
Cc1cccc(C)c1NC(=O)CCCn1c(=O)c2cccn2c2ccccc21 | nt | nt | 0% | -33 | nt
CN(C)CCN1C(=O)C(O)=C(C(=O)c2cc3ccccc3o2)C1c1ccccn1 (centres undefined) | nt | nt | 2% | nt | nt
Cc1oc2c(CN3CCCC3)c(O)ccc2c(=O)c1Oc1ccccc1Br | -85%* | ? | 7% | 8 | -7%
COc1ccc2c(c1)CC(C(=O)NCCCN1CCN(c3cccc(Cl)c3)CC1)CO2 (centres undefined) | nt | nt | 0% | -12 | nt
COc1ccc(OC)c(NC(=O)N2CC(C)Oc3ccc(C)cc32)c1 (centres undefined) | nt | nt | -1% | ? | nt
COCCNC(=O)c1cnn2c(C(F)(F)F)cc(-c3ccc(C)cc3)nc12 | i | -78% | -1% | -12 | 35µM*
COc1ccc(S(=O)(=O)N2CCCCC2)cc1NC(=O)CSc1ncnc2ccccc12 | i | 20µM* | ? | nt | 27%
CCOCc1nnc(NC(=O)c2ccco2)s1 | -123%* | 31% | 4% | 8 | -2%
O=C(Nc1ccccc1)Nc1cccc(C(F)(F)F)c1 | i | 17%[15.4 µM] | -1% | 1 | -7%
CCCCn1c(CCC)nc([N+](=O)[O-])c1Sc1ccc(Cl)cn1 | -114%* | 21% | -3% | 4 | -25%
